Hits are enriched below; roughly 2.5% of the tested compounds scored in any of these assays.
Cruzain noTriton = qHTS Assay for Promiscuous and Specific Inhibitors of Cruzain (without detergent) | AID 1476, 2009 | purified cruzain, Z-FR-AMC fluorescence, no detergent | 200,000 compounds, 2.3% hits | Cruzipain (Trypanosoma cruzi), P25779 | Potency, µM, usual class: inhibitors; note: nearly all actives have a fitted effect of over 40% in size
Target sequence (P25779 123-467 limits assumed): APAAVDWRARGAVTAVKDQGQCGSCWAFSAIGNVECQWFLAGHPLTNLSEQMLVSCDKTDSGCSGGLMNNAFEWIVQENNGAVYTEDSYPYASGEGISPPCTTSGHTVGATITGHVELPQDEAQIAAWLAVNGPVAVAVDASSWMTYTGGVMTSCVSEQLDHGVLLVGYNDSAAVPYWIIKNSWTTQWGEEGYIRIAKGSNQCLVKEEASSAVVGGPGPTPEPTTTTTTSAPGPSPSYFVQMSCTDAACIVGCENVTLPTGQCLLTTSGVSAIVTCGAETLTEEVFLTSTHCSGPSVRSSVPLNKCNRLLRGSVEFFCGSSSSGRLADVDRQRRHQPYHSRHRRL
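Purified cruzain at 1.5 nM, pre-incubated 15 min with compound at room temperature in 100 mM sodium acetate pH 5.5, 5 mM DTT, 0.00005% Triton X-100. Reaction started with 2 uM Z-FR-AMC; AMC fluorescence increase over 60 s gives rate.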
Cruzain Triton = qHTS Assay for Promiscuous and Specific Inhibitors of Cruzain (with detergent); AID 1478, 2009; Potency, µM, hits mostly inhibitors; purified cruzain, Z-FR-AMC fluorescence, 0.01% Triton; 200,000 compounds, 0.43% hits; Cruzipain (Trypanosoma cruzi), P25779; note: nearly all actives have a fitted effect of over 40% in size
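In this qHTS format, compounds are incubated with 1.5 nM cruzain for 15 min at room temperature before 2 uM Z-FR-AMC is added. Release of AMC is followed at 360/450 nm, and progress is taken as the 60 s fluorescence difference.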
Hits are given with their value. Calls come from the whole dose curve; as a rule, active = well fitted curve in the direction sought with a large enough effect; inconclusive = small, poorly fitted or top-dose-only effect, or another doubt; inactive = no such curve, though single readings can be large; an effect the other way counts as inactive or inconclusive.

What do the screens show for `N#Cc1c(NCCN)nc(NCc2ccccc2)c2c1CCN(Cc1ccccc1)C2`?
Cruzain noTriton: 7.9µM; Cruzain Triton: inactive

Results for COc1ccc(OCC(O)CN2CCC(CN3C(=O)c4cccc5cccc(c45)C3=O)CC2)cc1 (stereo unspecified) ?
Cruzain noTriton: inactive; Cruzain Triton: inactive

How did Cc1cc(NC(=O)c2cc(-c3cccc(Cl)c3)on2)no1 do in these assays?
Cruzain noTriton: 20µM; Cruzain Triton: inactive

What do the screens show for `CCCCCc1c2c(cc(O)c1C(=O)O)OC(=O)c1c(cc(OC)cc1C(=O)CCCC)O2`?
Cruzain noTriton: inactive; Cruzain Triton: inactive

What do the screens show for `O=C(O)/C=C1\CCCc2ccccc2[C@H]1O`?
Cruzain noTriton: inactive; Cruzain Triton: inactive

How did N#Cc1sc2nc(-c3cccs3)cc(-c3ccccc3)c2c1N do in these assays?
Cruzain noTriton: 15.8µM; Cruzain Triton: inactive

What do the screens show for `CN(Cc1ccccc1)C(=O)Nc1ccc2c(c1)N(C)C(=O)c1ccccc1S2`?
Cruzain noTriton: inconclusive; Cruzain Triton: inactive

What do the screens show for `COc1ccc(C(=O)Nc2ccc(C(=O)OCC(=O)c3cccc4ccccc34)cc2)cc1`?
Cruzain noTriton: 1.6µM; Cruzain Triton: inactive

What do the screens show for `Cc1ccc(-c2c(CN3CCN(c4cc(C)ccc4C)CC3)csc2C)cc1`?
Cruzain noTriton: inconclusive; Cruzain Triton: inactive

How did O=C(Nc1cc(-c2nc3cc(Cl)ccc3o2)ccc1Cl)c1cc2ccccc2o1 do in these assays?
Cruzain noTriton: inactive; Cruzain Triton: inactive

Results for Cc1ccc(-n2ncc3c(=O)[nH]c(SCC(=O)N4CCOCC4)nc32)cc1 ?
Cruzain noTriton: inactive; Cruzain Triton: inactive

Results for Cc1c(C)n(Cc2ccc(F)cc2)c2ccc(C(=O)Nc3ccc(Cl)cc3)cc12 ?
Cruzain noTriton: 25.1µM; Cruzain Triton: inactive

What do the screens show for `CCOc1ccc2nc(NC3=NC(c4ccc(OC)cc4)CC(=O)N3)nc(C)c2c1` (stereo unspecified)?
Cruzain noTriton: inconclusive; Cruzain Triton: 8.9µM

Results for COc1cccc(-n2c(/C=C/c3ccccc3O)nc3ccccc3c2=O)c1 ?
Cruzain noTriton: 20µM; Cruzain Triton: inactive

What do the screens show for `O=C(Nc1nc(-c2ccccc2)cs1)c1ccc2c(c1)S(=O)(=O)c1ccccc1C2=O`?
Cruzain noTriton: inconclusive; Cruzain Triton: inactive

How did COc1ccc(N2CCN(S(=O)(=O)c3ccc(-c4cc(C(F)(F)F)on4)s3)CC2)cc1 do in these assays?
Cruzain noTriton: inactive; Cruzain Triton: inactive

What do the screens show for `CCC(Nc1ccc(-c2nc(-c3ccccn3)no2)cc1[N+](=O)[O-])c1ccccc1` (stereo unspecified)?
Cruzain noTriton: inactive; Cruzain Triton: inactive

How did Cc1ccc(NS(=O)(=O)c2ccc3[nH]c4c(c3c2)CCCCCC4)cc1 do in these assays?
Cruzain noTriton: inactive; Cruzain Triton: inactive

Results for O=c1c2sc3ccccc3c2n(Cc2ccc(F)cc2Cl)c(=O)n1Cc1ccccc1 ?
Cruzain noTriton: inactive; Cruzain Triton: inactive

What do the screens show for `Cc1ccc(C(c2nnnn2C2CCCC2)N2CCc3ccccc32)cc1` (stereo unspecified)?
Cruzain noTriton: 32µM; Cruzain Triton: inactive

Results for COc1ccc(-c2nn(-c3ccccc3)cc2/C=C2/SC(=S)N(Cc3ccco3)C2=O)c(C)c1 ?
Cruzain noTriton: 3.2µM; Cruzain Triton: inactive

Results for Cc1ccccc1-n1nc(CO)c(C(=O)NCc2cccnc2)n1 ?
Cruzain noTriton: inactive; Cruzain Triton: inactive

How did O=NN(Cc1ccc(Cl)cc1)[C@@H](C(=O)O)c1ccccc1 do in these assays?
Cruzain noTriton: inactive; Cruzain Triton: inactive

How did Cc1onc(-c2ccccc2Cl)c1C(=O)OCC(=O)c1ccc2c(c1)OCCO2 do in these assays?
Cruzain noTriton: 25.1µM; Cruzain Triton: inactive

How did COc1ccc(-c2oc(NC(=O)c3ccc(C)cc3)c(C#N)c2-c2ccc(OC)cc2)cc1 do in these assays?
Cruzain noTriton: 13µM; Cruzain Triton: inactive

What do the screens show for `CCCN(C(=O)c1cc2c(=O)oc3ccccc3c2s1)c1ccc(CC)cc1`?
Cruzain noTriton: inactive; Cruzain Triton: inactive

Results for CN(C)S(=O)(=O)c1cc(NC(=O)COC(=O)Cc2ccccc2)ccc1Cl ?
Cruzain noTriton: inactive; Cruzain Triton: inactive

Results for CCOc1cc(N(CC)CC)ccc1/C=C(/C#N)c1nc2ccccc2[nH]1 ?
Cruzain noTriton: 31.6µM; Cruzain Triton: inactive

How did CCNc1sc(C(=O)c2cccs2)c(N)c1-c1nc2ccccc2s1 do in these assays?
Cruzain noTriton: 7.9µM; Cruzain Triton: inactive

What do the screens show for `Cn1c(=NC(=O)c2ccc(F)cc2)sc2cc(Br)ccc21`?
Cruzain noTriton: inactive; Cruzain Triton: inactive

What do the screens show for `CCc1cc2cc3c(cc2nc1SCC(=O)Nc1cc(C)on1)OCO3`?
Cruzain noTriton: 25.1µM; Cruzain Triton: inactive

Results for CCOCCCn1c(=N)c(S(=O)(=O)c2ccc(C)cc2)cc2c(=O)n3ccccc3nc21 ?
Cruzain noTriton: inactive; Cruzain Triton: inactive

What do the screens show for `CCOC(=O)c1cc(-c2ccccc2)nn1Cc1ccccc1`?
Cruzain noTriton: inactive; Cruzain Triton: inactive

Results for Cc1ccc(-n2c(C)cc(/C=C3/C(=O)NC(=O)N(Cc4ccco4)C3=O)c2C)cc1 ?
Cruzain noTriton: inactive; Cruzain Triton: inactive

How did COc1ccc(Nc2oc(-c3ccco3)nc2S(=O)(=O)c2ccc(F)cc2)cc1 do in these assays?
Cruzain noTriton: 25.1µM; Cruzain Triton: inactive

What do the screens show for `CCc1ccc(CNC(=O)c2ccc(CSc3nc4ccncc4n3Cc3ccccc3)cc2)cc1`?
Cruzain noTriton: inconclusive; Cruzain Triton: inactive

Results for CCCCNC(=O)C(CC)Sc1nc2ccccc2c(=O)n1CCc1ccc(OC)c(OC)c1 (stereo unspecified) ?
Cruzain noTriton: inactive; Cruzain Triton: inactive

How did COc1cccc(/C=C(\C#N)c2nc3ccc(C)cc3[nH]2)c1 do in these assays?
Cruzain noTriton: inconclusive; Cruzain Triton: inactive

How did COc1ccc(C(=O)Nc2ccc(OC)c(OC)c2)cc1 do in these assays?
Cruzain noTriton: inactive; Cruzain Triton: inactive

What do the screens show for `CCc1c(C)sc2c1CCN(C(=O)Nc1ccc(F)c(Cl)c1)C2c1ccc(F)cc1` (stereo unspecified)?
Cruzain noTriton: 10µM; Cruzain Triton: inactive

How did N#Cc1ccc(-n2c(-c3ccccc3)nnc2-c2ccccc2)cc1C#N do in these assays?
Cruzain noTriton: 20µM; Cruzain Triton: inactive

Results for [S-]C(=Nc1ccc(Cl)cc1)N[n+]1ccccc1 ?
Cruzain noTriton: 7.94µM; Cruzain Triton: 20µM

What do the screens show for `COc1ccc(OC)c(S(=O)(=O)Nc2cc3c(C(C)=O)c(C)oc3c3ccccc23)c1`?
Cruzain noTriton: inactive; Cruzain Triton: inactive

Results for COc1ccc(/C=N/N2CCN(C3c4ccccc4-c4ccccc43)CC2)cc1O ?
Cruzain noTriton: inactive; Cruzain Triton: inactive

How did COc1ccc([N+](=O)[O-])cc1NC(=O)Nc1ccccc1 do in these assays?
Cruzain noTriton: inactive; Cruzain Triton: inactive

Results for O=C(Cn1c(C(=O)N2CCc3ccccc3C2)cc2sccc21)c1ccccc1 ?
Cruzain noTriton: 25µM; Cruzain Triton: inactive

What do the screens show for `Cc1nc(S/C(=C/c2ccc(-c3cccc(Cl)c3)o2)C(=O)O)n[nH]1`?
Cruzain noTriton: 25µM; Cruzain Triton: inactive

How did COc1ccc(-c2nc(C)c(CCNC(=O)c3ccco3)s2)cc1 do in these assays?
Cruzain noTriton: inactive; Cruzain Triton: inactive

How did O=C(Oc1ccc(N(Cc2cccs2)C2=NS(=O)(=O)c3ccccc32)cc1)c1ccccc1 do in these assays?
Cruzain noTriton: inconclusive; Cruzain Triton: inactive
